Laboratory results reported in PubChem BioAssay AID2289 (National Center for Advancing Translational Sciences (NCATS), 2010).
Among all 340,000 compounds or so, about 3,300 (0.97%) were called active. Another 9% or so got no clear call; they are omitted. Calls come from the whole dose curve; as a rule, active = well fitted inhibition curve with a large enough effect; inconclusive = small, poorly fitted or top-dose-only effect, or effect the other way; inactive = flat fitted curve, though single readings scatter. This is one part of the list.

Assay: qHTS Assay for Modulators of miRNAs and/or Inhibitors of miR-21; note: nearly all actives have a fitted effect of over 55% in size
Settings: HeLa miR-21-FLuc reporter, luciferase luminescence, 48 h; actives lower the signal
Summary of the method: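 Compounds were titrated across several concentrations (up to approximately 40 uM) and incubated 48 hours with HeLa miR-21-FLuc reporter cells (miR-21 target sequence downstream of FLuc, endogenous miR-21). Readout was firefly luciferase luminescence after lytic detection reagent.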
Potency is the fitted concentration of half-maximal effect.

Potency, active:
Cc1csc(NC(=S)NC(=O)c2ccccc2)n1 1.31 µM
c1ccc(Cn2nc(-c3ccccc3)nc2-c2ccccc2)cc1 16.5 µM
CSc1nc(N)nc(SCC(=O)OC(C)C)c1C#N 13.1 µM
Cc1oncc1C(=O)Nc1ccc2ccccc2c1 7.36 µM
Cc1cc(C(=O)N/N=C/c2c(C)nn(-c3ccccc3)c2C)n[nH]1 14.7 µM
COc1cc(SC)ccc1C(=O)Nc1ccc2c(c1)CCC2 1.31 µM
CC(=O)Cn1cnc2sc(-c3ccccc3)cc2c1=O 4.14 µM
CC(CC(=O)c1cccs1)CC(=O)c1cccs1 11.7 µM
O=C(Nc1ccc(N2CCOCC2)c(Cl)c1)C1CCCCC1 16.5 µM
COc1cc2c(cc1OC)CN(c1ccc(F)cc1[N+](=O)[O-])CC2 13.1 µM
CC(C)C(=O)Nc1ccc(NC(=O)c2cc3ccccc3o2)cc1 11.2 µM
O=c1c2ccccc2nc(-c2ccccc2)n1Cc1ccccc1 14.7 µM
COc1ccccc1C(=O)OCc1cc(=O)n2nc(C3CC3)sc2n1 13.1 µM
Oc1ccc(/C=N/Nc2ccc(Cl)nn2)cc1O 13.1 µM
COc1ccc(Nc2nc(N)nc(CSC(=S)N3CCCCC3)n2)cc1 14.7 µM
O=C(c1ccc2c3n(nc2c1)-c1ccc(Cl)cc1CO3)N1CCOCC1 5.21 µM
O=C(Nc1cc2c(cc1Br)OCCCO2)c1ccccc1 2.33 µM
Cc1ccc2c(c1)COc1c3ccc(C(=O)N4CCOCC4)cc3nn1-2 5.21 µM
CCc1ccc(O)c(-c2cc(C(=O)Nc3cccnc3)[nH]n2)c1 2.33 µM
CC/C(=N\NC(=O)c1c[nH]c2ccccc12)c1cccs1 2.93 µM
CC(=O)c1sc2nc(-c3ccco3)ccc2c1N 14.7 µM
Cc1cc(C)n(-c2cc(C(C)(C)C)nc3c(-c4ccccc4)cnn23)n1 2.61 µM
COc1ccc(Cn2c(C3CC3)nc3ccc(NC(C)=O)cc3c2=O)cc1 3.29 µM
O=c1oc2ccccc2cc1NCc1ccccc1O 10.4 µM
CC(=O)C(C)Oc1ccc2c3c(c(=O)oc2c1)CCCC3 (centres undefined) 16.5 µM
CCOC(=O)c1cnc(-c2ccccc2)nc1N(C)C 7.36 µM
CC(C)OC(=O)c1ccc2nc3ccccc3nc2c1 0.656 µM
Cc1cccc(NC(=O)C(=O)NCCCc2ccccc2)c1 16.5 µM
N#Cc1c(N)nc2c(c1N)CC(COc1ccccc1)O2 (centres undefined) 7.36 µM
Fc1cccc(/C=N/Nc2ncnc3nc[nH]c23)c1 1.65 µM
O=C(Nc1ccc2c(c1)OCO2)c1n[nH]c(=O)c2ccccc12 5.85 µM
Nc1nc(-c2ccc(Cl)cc2)nnc1-c1ccc(Br)cc1 2.07 µM
CCOc1ccc(OCCn2nnc3ccccc3c2=O)cc1 5.21 µM
O=c1c(-c2ccccc2)coc2cc(O)ccc12 1.85 µM
CCOC(=O)c1ccc2c(c1)nc(-c1ccccn1)n2CC 1.65 µM
Clc1cccc(OCc2nnc(-c3ccccc3Br)o2)c1 16.5 µM
Cc1ccccc1CSc1ccc(-c2ccc3c(c2)OCO3)nn1 14.7 µM
CCOc1ccc2nc(C(=O)N3CCCC(C)C3)sc2c1 (centres undefined) 3.29 µM
C/C(=N\O)c1sc(-c2ccccc2)nc1C 1.85 µM
Cc1ccc(-c2nc(C#N)c(NCc3ccco3)o2)cc1 4.14 µM
COc1cccc([C@@H]2Oc3ccc(OC)cc3C(=O)[C@H]2OC(=O)NCc2ccc3c(c2)OCO3)c1 5.85 µM
Cc1ccc(C(=O)COC(=O)c2cccs2)cc1 3.29 µM
COc1ccc(-c2csc(C3=C(O)CN(CCCN4CCCC4=O)C3=N)n2)cc1OC 16.5 µM
O=C(Nc1ccc(F)cc1)c1c(Cl)nc2ccccn12 16.5 µM
COc1ccccc1NC(=O)Nc1nnc(C(C)C)s1 14.7 µM
O=C(NC1CC(=O)c2sccc21)c1ccc(Cl)cc1Cl (centres undefined) 13.1 µM
O=S(=O)(Cc1cc(-c2ccccc2)no1)c1ccccc1 14.7 µM
Cc1ccc(Cn2cnc3nc4c(cc3c2=O)CC(C)CC4)cc1 (centres undefined) 4.65 µM
O=C(/C=C/c1ccc(-c2cccc([N+](=O)[O-])c2)o1)N1CCOCC1 7.36 µM
O=C(NCc1ccccc1)C(=O)Nc1cccc(C(=O)O)c1 0.185 µM
ClC1(Cl)CC1CSc1nc2ccccc2[nH]1 (centres undefined) 14.7 µM
O/N=C/c1ccc(OCc2ccccc2)c(Cl)c1 2.07 µM
Cn1nc(NC(=O)C(F)(F)F)c2ncc(-c3ccc(Cl)cc3)nc21 9.27 µM
COc1ccc(NC(=O)c2ccco2)c([N+](=O)[O-])c1 7.36 µM
C=CCn1c(C)nc2c(sc3nc4c(cc32)COC(C)(C)C4)c1=O 0.656 µM
Cc1ccc(Nc2cc(C)nc(-c3ccccc3)n2)cc1 7.36 µM
Nc1nccc(/C=C/c2ccc(Cl)cc2)n1 2.07 µM
Oc1ccc(-c2csc(NCc3ccco3)n2)cc1 4.65 µM
Cc1ccc2nc(-c3ccc(SCC(=O)Nc4nc(C)cs4)nc3)[nH]c2c1 1.47 µM
O=C(CN1c2ccc(Br)cc2-c2ccccc2S1(=O)=O)N1CCCCC1 7.36 µM
Cc1cc2nc(-c3cccc(NC(=O)COc4ccc(C(C)C)cc4)c3)oc2cc1C 0.369 µM
Cc1cc2ncn(C(=O)N3CCC(C)CC3)c2cc1C 10.4 µM
O=C(N=C1c2ccccc2CN1c1ccc(F)c(Cl)c1)c1cccnc1Cl 6.56 µM
Cc1cccc(C(=O)Nc2sc3c(c2C#N)CCCCC3)c1 0.261 µM
COc1ccc(C2CC(=O)N(C)c3ccccc3S2)cc1OC (centres undefined) 18.5 µM
CN1CCc2c(sc(/N=C/c3cc(Cl)ccc3O)c2C#N)C1 6.56 µM
CCOc1cccc2c1OC1(CCCCC1)N1N=C(c3cccnc3)CC21 (centres undefined) 16.5 µM
O=C(Nc1ccc2oc(-c3ccccc3Cl)nc2c1)c1ncn[nH]1 0.927 µM
Cc1ccc(Cn2cnc3nc4c(cc3c2=O)CCCC4)cc1 8.26 µM
O=C(NC(=S)Nc1ccc(Br)cn1)c1cccs1 0.521 µM
Cn1cc(C(=O)Nc2ccc3c(c2)CCC3)cn1 7.36 µM
CC(=O)c1ccc(NC(=O)c2cc(Cl)sc2Cl)cc1 1.47 µM
O=C(NCCc1ccccc1)Nc1ccc(Cl)cc1 1.65 µM
Cc1ccsc1C(=O)NNC(=O)C1C2C=CC(C2)C1C(=O)O (centres undefined) 0.826 µM
Cc1cc(C)c(C#N)c(SCc2nnc(-c3ccccc3[N+](=O)[O-])o2)n1 3.69 µM
Cc1c(N=Nc2ccc(N(C)C)cc2)c(=O)n(-c2ccccc2)n1C 5.21 µM
Cc1ccc(/C=N/NC(=S)NC2CCCCC2)o1 5.21 µM
COc1ccc(NC(=O)c2noc3c2CCCC3)cc1Cl 0.369 µM
CCN(CC)C(=O)c1cc2sc3ccccc3c2s1 3.29 µM
CCOC(=O)c1sc(=N)n(-c2ccc(OC)cc2)c1C 7.36 µM
Cn1c(C(=O)NC2CCCCC2)cc2sccc21 6.56 µM
CN(C(=O)c1cc(-c2ccc3c(c2)OCO3)on1)c1ccccc1 2.61 µM
COc1ccc(C(=O)Nc2ccc(Cl)c(Cl)c2)c(OC)n1 0.355 µM
O=C(c1ccccc1)c1cnc(-c2ccc(Cl)cc2)s1 0.464 µM
COc1cccc(C(=O)Nc2cc3c(cc2Br)OCCCO3)c1 2.07 µM
COc1ccc(OC)c(/C=N/N(C)c2ccccc2)c1 6.56 µM
Clc1ccccc1-c1nnc(-c2ccc3c(c2)OCO3)o1 0.585 µM
Cc1nnc2n(c1=O)N=C(c1ccc(Cl)cc1)CS2 1.65 µM
COc1ccccc1/C=C/C(=O)N1CCC(c2ccccc2)C1 (centres undefined) 2.93 µM
CCCn1ncc2c(Nc3ccc(C)c(C)c3)ncnc21 4.65 µM
COC(=O)c1sccc1N/N=C/c1ccc(OC)c(OC)c1OC 6.56 µM
N/C(Cc1cccc2ccccc12)=N\OC(=O)Cc1cccs1 11.7 µM
CCCCOc1ccc2c(c1)C(=O)c1cc(O)ccc1-2 5.85 µM
Cc1nnc(SCc2ccccc2Cl)c2cc3occc3n12 11.7 µM
C/C(=N/NC(=O)c1ccoc1C)c1cccc(NC(=O)C(F)(F)F)c1 1.65 µM
c1ccc(Nc2nc(-c3ccccc3)ns2)cc1 0.414 µM
O=C(COc1ccc2c(c1)OCO2)Nc1ccc(Cl)cn1 2.07 µM
O=[N+]([O-])c1ccc2nc(SCc3cn4ccccc4n3)[nH]c2c1 18.5 µM
COc1ccccc1NC(=O)COc1ccc(CO)cc1Cl 5.85 µM
N#C/C(=C/c1ccc(O)c(O)c1)c1nc2ccccc2[nH]1 3.29 µM
Cc1ccc(/C=N\Nc2cn[nH]c(=O)c2Cl)cc1 14.7 µM
CC(C)(C)c1ccc(C(=O)Nc2ccccc2Cl)cc1 0.826 µM
Cc1occc1C(=O)N/N=C/c1ccc(-c2ccccc2)cc1 0.147 µM
CC(=O)Nc1ccc(/C=N/NC(=O)c2cccs2)cc1 5.85 µM
